Experimental data reported in PubChem BioAssay (Tox21).
Inconclusive results are not listed. The source made the active and inactive calls. Unless noted, calls follow the shape of the dose curve; as a rule, active = well fitted curve in the direction sought with a large enough effect in the repeat runs; inconclusive = weak or mixed curves; inactive = no such curve, though single readings can be large; an effect the other way counts as inactive or inconclusive.

Key:
[1] = qHTS assay to identify aromatase inhibitors - cell viability counter screen (AID 743084);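 also: cells stimulated with testosterone during compound exposure; nearly all actives have a fitted effect of over 55% in size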
[2] = target: Aryl hydrocarbon receptor (Homo sapiens) (UniProt P35869); experiment: qHTS assay to identify small molecule that activate the aryl hydrocarbon receptor (AhR) signaling pathway (AID 743085); also: nearly all actives have a fitted effect of over 15% in size; also: potency is read from the fitted curve at half-maximal effect;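 as to activation: HG2L7.5c1 human HepG2 liver cells with stably integrated DRE-driven firefly reporter; series mostly up to about 70 µM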
Summary of the method: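 Stably transfected human liver carcinoma cells (HG2L7.5c1; 20 DRE-firefly luciferase) were incubated 5 h, dosed, and kept 24 h at 37C. Agonism was scored from increased luciferase luminescence.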

[3] = qHTS assay to identify small molecule that activate the aryl hydrocarbon receptor (AhR) signaling pathway - cell viability counter screen (AID 743086);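 also: HepG2 liver cells carrying the AhR DRE luciferase reporter; series mostly up to about 70 µM; nearly all actives have a fitted effect of over 45% in size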
Summary of the method: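 HepG2-AhR-luc (HG2L7.5c1) cells, 4000/well, were preincubated 5 h at 37C, exposed to compound in qHTS format for 24 hr at 37C, then given CellTiter-Fluor for 30 min; viability was read as fluorescence in the reporter wells.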

[4] = target: Peroxisome proliferator-activated receptor gamma (Homo sapiens) (UniProt P37231); experiment: qHTS assay to identify small molecule agonists of the peroxisome proliferator-activated receptor gamma (PPARg) signaling pathway (AID 743094; active = well fitted activation curve with a large enough effect in the signal ratio in the repeat runs, not every such curve was filed as active; the % refers to the signal ratio)
Summary of the method: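 Reporter activation was scored by fluorescence of cleaved LiveBLAzer B/G substrate (1 h, room temperature) in PPARg-bla HEK293H cells previously treated 17 h at 37C with DMSO-dissolved compounds.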

[5] = target: Peroxisome proliferator-activated receptor gamma (Homo sapiens) (UniProt P37231); experiment: qHTS assay to identify small molecule antagonists of the peroxisome proliferator-activated receptor gamma (PPARg) signaling pathway (AID 743191; calls by dose curve; also: series mostly up to about 63 µM; nearly all actives have a fitted effect of over 30% in size)
Summary of the method: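 GeneBLAzer PPARg UAS-bla HEK293H cells carrying a UAS-driven beta-lactamase reporter were plated at 3000 cells/well, preincubated 5 h at 37C, then given compound for 17 h at 37C; LiveBLAzer B/G FRET substrate was read after 1 h at room temperature.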

[6] = qHTS assay to identify small molecule antagonists of the peroxisome proliferator-activated receptor gamma (PPARg) signaling pathway - cell viability counter screen (AID 743194); also: nearly all actives have a fitted effect of over 55% in size
Summary of the method: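 PPARg-UAS-bla HEK293H cells were plated, rested 5 h at 37 C, then treated with compounds plus rosiglitazone (50 nM final) for 17 h at 37 C; viability was then read by CellTiter-Glo luminescence after 30 min at room temperature.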

[7] = qHTS assay for small molecule agonists of the antioxidant response element (ARE) signaling pathway (AID 743202; active = well fitted activation curve with a large enough effect in the signal ratio in the repeat runs, not every such curve was filed as active; the % refers to the signal ratio)
Summary of the method: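 Following a 16 h, 37 C exposure of reporter HepG2 cells (ARE-driven beta-lactamase, 2,000 cells/well) to compounds, FRET substrate was applied for 2 h at room temperature and fluorescence intensity recorded.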

[8] = qHTS assay for small molecule agonists of the antioxidant response element (ARE) signaling pathway - cell viability counter screen (AID 743203; calls by dose curve; also: nearly all actives have a fitted effect of over 55% in size)
Summary of the method: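 Viability counter screen: stably transfected ARE-bla HepG2 line, 16 hrs compound exposure at 37C/5% CO2, ATP-based CellTiter-Glo luminescence measured in the reporter wells.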

[9] = qHTS assay for small molecule activators of the heat shock response signaling pathway - cell viability counter screen (AID 743209); also: nearly all actives have a fitted effect of over 50% in size
Summary of the method: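 Viability of HSE-bla HeLa cells is measured with CellTiter-Glo in the wells already used for the reporter read. Compound exposure lasts 5 h at 37 C, and luminescence is read after 30 min at room temperature.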

[10] = qHTS assay for small molecule activators of the heat shock response signaling pathway (AID 743210; active = well fitted activation curve with a large enough effect in the signal ratio in the repeat runs, with a control signal flat, not every such curve was filed as active; the % refers to the signal ratio; also: series mostly up to about 63 µM)
Summary of the method: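 Heat shock element–beta-lactamase HeLa reporter cells; qHTS with compounds for 5 h at 37 C; detection by FRET substrate fluorescence after 2.5 h at RT.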

[11] = qHTS assay to identify small molecule agonists of the peroxisome proliferator-activated receptor delta (PPARd) signaling pathway - cell viability counter screen (AID 743211); also: nearly all actives have a fitted effect of over 55% in size
Summary of the method: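 In the same wells used for beta-lactamase reporter measurement, cytotoxicity is scored by CellTiter-Glo. HEK293H PPARd-bla cells receive compound for 17 h at 37C following a 5 h settling period.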

[12] = target: Peroxisome proliferator-activated receptor delta (Homo sapiens) (UniProt Q03181); experiment: qHTS assay to identify small molecule agonists of the peroxisome proliferator-activated receptor delta (PPARd) signaling pathway (AID 743212; calls by dose curve)
Summary of the method: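 Beta-lactamase reporter read by fluorescence (LiveBLAzer B/G FRET, 2 h, room temperature). Test agents, in DMSO, incubated at 37 C with PPARd-bla HEK293H cells.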

[13] = target: Peroxisome proliferator-activated receptor delta (Homo sapiens) (UniProt Q03181); experiment: qHTS assay to identify small molecule antagonists of the peroxisome proliferator-activated receptor delta (PPARd) signaling pathway (AID 743215; active = well fitted inhibition curve with a large enough effect in the signal ratio in the repeat runs, not every such curve was filed as active; the % refers to the signal ratio; also: series mostly up to about 62 µM)
Summary of the method: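 Plated HEK293H PPARd-bla cells rested 5 h at 37 C and 5% CO2. Compound, then agonist L165041 at 300 nM final, was added; 17 h at 37 C followed. Substrate loading, 2 h room temperature, fluorescence measured.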

[14] = target: Bile acid receptor (Homo sapiens) (UniProt Q96RI1); experiment: qHTS assay to identify small molecule antagonists of the farnesoid-X-receptor (FXR) signaling pathway (AID 743217; active = well fitted inhibition curve with a large enough effect in the signal ratio in the repeat runs, not every such curve was filed as active; the % refers to the signal ratio)
Summary of the method: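 Screen of the Tox21 10K library in quantitative HTS format using FXR-UAS-bla HEK 293T reporter cells. Agonist chenodeoxycholic acid, 50 uM final, added with compounds; 16 h incubation at 37 °C; beta-lactamase FRET fluorescence measured.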

[15] = qHTS assay to identify small molecule agonists of the farnesoid-X-receptor (FXR) signaling pathway - cell viability counter screen (AID 743218); also: nearly all actives have a fitted effect of over 45% in size
Summary of the method: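 Viability of FXR-bla HEK 293T cells is measured by ATP-based CellTiter-Glo luminescence following 16 h compound treatment at 37 C and a prior 2 h room-temperature beta-lactamase substrate step.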

[16] = target: Bile acid receptor (Homo sapiens) (UniProt Q96RI1); experiment: qHTS assay to identify small molecule agonists of the farnesoid-X-receptor (FXR) signaling pathway (AID 743220; active = well fitted activation curve with a large enough effect in the signal ratio in the repeat runs, not every such curve was filed as active; the % refers to the signal ratio)
Summary of the method: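 FXR-UAS-bla HEK 293T cells carrying a UAS-driven beta-lactamase reporter were plated for 5 h at 37C/5% CO2, then exposed to DMSO-dissolved Tox21 10K compounds for 16 h at 37C. A LiveBLAzer B/G FRET substrate was loaded for 2 h at room temperature before fluorescence reading.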

[17] = qHTS assay to identify small molecule antagonists of the farnesoid-X-receptor (FXR) signaling pathway - cell viability counter screen (AID 743221; active = well fitted cell-killing curve with a large enough effect in the repeat runs, not every such curve was filed as active; also: nearly all actives have a fitted effect of over 50% in size)
Summary of the method: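 Here viability was scored by luminescence after CellTiter-Glo addition to wells already read for beta-lactamase. Prior treatment: compound plus CDCA (50 uM final), 16 h, 37 C, HEK 293T FXR-bla cells.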

[18] = qHTS assay to identify small molecule antagonists of the peroxisome proliferator-activated receptor delta (PPARd) signaling pathway - cell viability counter screen (AID 743213); also: nearly all actives have a fitted effect of over 50% in size
Summary of the method: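 Agonist-stimulated (L165041, 300 nM final) HEK293H PPARd UAS-bla cells are exposed to compounds for 17 h at 37 C, and ATP-based luminescence (CellTiter-Glo) from the same wells reports cytotoxicity.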

[19] = target: Vitamin D3 receptor (Homo sapiens) (UniProt P11473); experiment: qHTS assay to identify small molecule agonists of the vitamin D receptor (VDR) signaling pathway (AID 743222; calls by dose curve)
Summary of the method: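 Fluorescence from cleaved LiveBLAzer B/G FRET substrate served as readout. VDR-bla cells had been treated 16 h at 37C with test compounds in DMSO, following a 4 h settling period, and substrate was loaded for 2 h at RT.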

[20] = target: Vitamin D3 receptor (Homo sapiens) (UniProt P11473); experiment: qHTS assay to identify small molecule antagonists of the vitamin D receptor (VDR) signaling pathway (AID 743223; active = well fitted inhibition curve with a large enough effect in the signal ratio in the repeat runs, not every such curve was filed as active; the % refers to the signal ratio)
Summary of the method: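 Inhibition of agonist-driven VDR signalling is scored in VDR-bla cells: 3 nM final 1alpha,25-dihydroxyvitamin D3 plus compound, 16 h at 37C, then beta-lactamase detection by FRET substrate fluorescence after 2 h.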

Measured: Potency

Chain of Aryl hydrocarbon receptor (Homo sapiens) (P35869 whole entry, looked up): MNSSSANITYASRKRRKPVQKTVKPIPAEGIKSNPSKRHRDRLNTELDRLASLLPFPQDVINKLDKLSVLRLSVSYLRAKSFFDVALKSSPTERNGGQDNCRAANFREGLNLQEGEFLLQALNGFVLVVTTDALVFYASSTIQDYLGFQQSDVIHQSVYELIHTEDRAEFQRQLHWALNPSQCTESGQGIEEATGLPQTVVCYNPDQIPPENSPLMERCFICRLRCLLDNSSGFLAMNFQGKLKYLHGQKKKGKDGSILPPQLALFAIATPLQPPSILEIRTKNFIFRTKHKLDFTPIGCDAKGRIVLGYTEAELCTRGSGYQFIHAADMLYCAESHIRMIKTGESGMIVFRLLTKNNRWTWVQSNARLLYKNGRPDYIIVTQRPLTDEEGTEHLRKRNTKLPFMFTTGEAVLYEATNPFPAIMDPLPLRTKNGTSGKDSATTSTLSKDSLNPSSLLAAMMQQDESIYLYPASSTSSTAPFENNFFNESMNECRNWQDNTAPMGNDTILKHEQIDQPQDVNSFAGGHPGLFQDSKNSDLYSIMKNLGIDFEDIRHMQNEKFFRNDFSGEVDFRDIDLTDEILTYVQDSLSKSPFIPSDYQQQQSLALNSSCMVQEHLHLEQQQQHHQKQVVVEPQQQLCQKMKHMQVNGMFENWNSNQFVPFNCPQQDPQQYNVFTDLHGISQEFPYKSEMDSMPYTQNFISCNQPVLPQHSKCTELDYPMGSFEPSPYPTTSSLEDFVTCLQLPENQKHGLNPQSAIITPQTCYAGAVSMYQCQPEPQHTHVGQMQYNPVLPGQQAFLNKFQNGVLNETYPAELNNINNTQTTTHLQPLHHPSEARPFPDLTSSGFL
Chain of Peroxisome proliferator-activated receptor gamma (Homo sapiens) (P37231 whole entry, looked up): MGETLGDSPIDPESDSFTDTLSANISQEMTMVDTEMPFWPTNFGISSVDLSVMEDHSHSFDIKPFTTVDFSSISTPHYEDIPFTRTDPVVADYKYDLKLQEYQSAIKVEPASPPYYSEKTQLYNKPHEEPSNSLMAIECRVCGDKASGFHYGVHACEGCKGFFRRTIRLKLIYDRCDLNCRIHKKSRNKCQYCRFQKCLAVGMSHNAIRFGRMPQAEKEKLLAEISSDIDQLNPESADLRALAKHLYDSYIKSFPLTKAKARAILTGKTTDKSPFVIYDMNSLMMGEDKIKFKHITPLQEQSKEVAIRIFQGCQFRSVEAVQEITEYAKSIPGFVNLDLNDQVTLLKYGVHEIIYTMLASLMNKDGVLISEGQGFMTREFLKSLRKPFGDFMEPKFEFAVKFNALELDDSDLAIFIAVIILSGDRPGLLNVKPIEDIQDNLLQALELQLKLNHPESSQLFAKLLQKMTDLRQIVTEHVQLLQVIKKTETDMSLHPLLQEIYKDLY
Chain of Bile acid receptor (Homo sapiens) (Q96RI1 whole entry, looked up): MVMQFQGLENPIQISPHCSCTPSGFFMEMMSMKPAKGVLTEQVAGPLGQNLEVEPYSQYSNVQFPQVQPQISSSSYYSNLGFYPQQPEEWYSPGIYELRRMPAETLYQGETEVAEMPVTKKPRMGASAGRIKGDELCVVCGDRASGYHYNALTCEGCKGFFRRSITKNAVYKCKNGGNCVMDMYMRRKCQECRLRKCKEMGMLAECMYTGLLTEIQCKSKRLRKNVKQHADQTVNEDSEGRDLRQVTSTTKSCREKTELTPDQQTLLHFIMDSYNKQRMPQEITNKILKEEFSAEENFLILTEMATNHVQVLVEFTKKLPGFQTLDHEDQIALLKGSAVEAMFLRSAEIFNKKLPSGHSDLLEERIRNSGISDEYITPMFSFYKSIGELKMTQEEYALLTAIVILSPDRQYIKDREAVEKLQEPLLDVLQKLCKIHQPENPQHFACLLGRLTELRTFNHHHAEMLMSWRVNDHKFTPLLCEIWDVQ
Chain of Vitamin D3 receptor (Homo sapiens) (P11473 whole entry, looked up): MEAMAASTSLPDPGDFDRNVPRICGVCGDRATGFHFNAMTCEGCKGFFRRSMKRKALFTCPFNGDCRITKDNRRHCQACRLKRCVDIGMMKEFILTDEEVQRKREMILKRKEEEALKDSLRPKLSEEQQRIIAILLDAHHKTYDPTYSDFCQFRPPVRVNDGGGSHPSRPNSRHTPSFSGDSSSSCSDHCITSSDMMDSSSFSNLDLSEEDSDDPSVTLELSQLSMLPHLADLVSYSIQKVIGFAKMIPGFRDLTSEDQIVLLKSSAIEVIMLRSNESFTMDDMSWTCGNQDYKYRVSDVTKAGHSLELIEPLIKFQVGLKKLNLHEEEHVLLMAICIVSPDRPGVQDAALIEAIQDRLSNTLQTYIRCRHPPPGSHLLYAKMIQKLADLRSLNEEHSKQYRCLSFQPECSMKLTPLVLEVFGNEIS
Chain of Peroxisome proliferator-activated receptor delta (Homo sapiens) (Q03181 whole entry, looked up): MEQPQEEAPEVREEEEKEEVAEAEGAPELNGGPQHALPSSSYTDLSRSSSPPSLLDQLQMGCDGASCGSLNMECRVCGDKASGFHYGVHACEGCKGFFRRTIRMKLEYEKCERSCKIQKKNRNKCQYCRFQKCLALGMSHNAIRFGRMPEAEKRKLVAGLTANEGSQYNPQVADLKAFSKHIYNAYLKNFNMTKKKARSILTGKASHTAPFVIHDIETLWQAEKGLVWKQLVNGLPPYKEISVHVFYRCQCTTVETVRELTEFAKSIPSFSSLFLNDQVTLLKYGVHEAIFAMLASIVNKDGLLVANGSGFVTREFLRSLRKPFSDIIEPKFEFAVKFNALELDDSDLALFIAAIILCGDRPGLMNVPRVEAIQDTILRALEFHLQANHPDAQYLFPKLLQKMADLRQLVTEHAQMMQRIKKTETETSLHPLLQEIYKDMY

CCN(CCO)c1cccc(C)c1
not listed: [18] | [19] | [20]
inactive: all other assays above

C[CH2][Ge]([Cl])([CH2]C)[CH2]C
not listed: [10] | [14]
inactive: all other assays above

CCC1COC(=O)O1 (stereo unspecified)
inactive: all assays above

O=CN1CCOCC1
not listed: [11] | [14] | [16] | [19] | [20]
inactive: all other assays above

CCCCCC1Nc2cc(C(F)(F)F)c(S(N)(=O)=O)cc2S(=O)(=O)N1 (stereo unspecified)
not listed: [12] | [14] | [16]
inactive: all other assays above

C=CC(C)(O)CC/C=C(\C)CC (stereo unspecified)
not listed: [14] | [15] | [16]
inactive: all other assays above

Nc1ccnc(=O)[nH]1
not listed: [14] | [16] | [20]
inactive: all other assays above

COCC(=O)Nc1c(I)c(C(=O)NCC(O)CO)c(I)c(C(=O)N(C)CC(O)CO)c1I (stereo unspecified)
not listed: [10] | [11] | [12] | [14] | [16] | [19] | [20]
inactive: all other assays above

CCCCCCCCCCCCCC(=O)OC
not listed: [13] | [14] | [16] | [20]
inactive: all other assays above

CCCCC(CC)COC(=O)c1ccccc1 (stereo unspecified)
not listed: [10] | [11] | [14] | [16] | [19]
inactive: all other assays above

COCCOCCOCCOC
not listed: [12] | [13]
inactive: all other assays above

CC(=O)OC(C(=O)c1ccccc1)c1ccccc1 (stereo unspecified)
not listed: [12] | [13] | [14] | [19] | [20]
inactive: all other assays above

CCCCCCCCCCCCC1CO1 (stereo unspecified)
not listed: [10] | [12] | [19] | [20]
inactive: all other assays above

NC(Cc1c[nH]c2ccccc12)C(=O)O (stereo unspecified)
active: [2] 21.2 µM
not listed: [14] | [16]
inactive: all other assays above

FC(F)(F)/C(=N\OCC1OCCO1)c1ccc(Cl)cc1
not listed: [12] | [13] | [14] | [16]
inactive: all other assays above

CC(C)(CO)[C@@H](O)C(=O)NCCCO
inactive: all assays above

C=CCOC(=O)c1ccc(C(=O)OCC=C)c(C(=O)OCC=C)c1
not listed: [14] | [16]
inactive: all other assays above

Cc1nc2ccccc2c(=O)o1
not listed: [10] | [13] | [14] | [16] | [19] | [20]
inactive: all other assays above

Nc1cc(C(=O)O)ccc1Cl
not listed: [18]
inactive: all other assays above

NC(=O)NC(=O)Cc1ccccc1
not listed: [10] | [13]
inactive: all other assays above

CNC(=O)NC
not listed: [13] | [14] | [18]
inactive: all other assays above

NS(=O)(=O)c1cc2c(cc1Cl)NC(CC1CCCC1)NS2(=O)=O (stereo unspecified)
not listed: [9] | [11] | [12] | [13] | [14]
inactive: all other assays above

CC(C)COC(=O)CCCCC(=O)OCC(C)C
not listed: [11] | [20]
inactive: all other assays above

Cc1ccccc1OCC1CO1 (stereo unspecified)
not listed: [11] | [20]
inactive: all other assays above

CC(Cl)COP(=O)(OCC(C)Cl)OCC(C)Cl (stereo unspecified)
not listed: [14] | [16]
inactive: all other assays above

CCOC(=O)CCCCCCCCC(=O)OCC
not listed: [10] | [12] | [13] | [14] | [16] | [20]
inactive: all other assays above

CCCCCCCCCCCCCCCCI
not listed: [11] | [14]
inactive: all other assays above

CN(C)CCCNCCC#N
not listed: [12] | [13] | [14] | [16]
inactive: all other assays above

CC1=CC[C@H](CC=O)C1(C)C
not listed: [12] | [17]
inactive: all other assays above

CCCCC/C=C/CC(=O)OC
not listed: [12] | [13] | [14] | [16]
inactive: all other assays above

CCN1CN(CC)CN(CC)C1
not listed: [11] | [19] | [20]
inactive: all other assays above

CCCCCCCCC(=O)OCC
not listed: [10] | [12] | [14] | [16] | [18]
inactive: all other assays above

C=C[C@@H](C)CCC=C(C)C
not listed: [10] | [13] | [14] | [15] | [16] | [18]
inactive: all other assays above
